Records with an inconclusive call do not appear. Active and inactive are the calls of the source. Calls follow the shape of the dose curve; as a rule, active = well fitted curve in the direction sought with a large enough effect; inconclusive = small, poorly fitted or top-dose-only effect, or another doubt; inactive = no such curve, though single readings can be large; an effect the other way counts as inactive or inconclusive.
Legend:
CRL-7250 = normal cell line; assay: Cytotoxic Profiling of Annotated Libraries Using Quantitative High-Throughput Screening (AID 1296008); details: Five cell lines viability, CellTiter-Glo ATP luminescence, 48-72 h; max response: stronger effect = lower value; also: nearly all actives have a fitted effect of over 60% in size; also: potency is read from the fitted curve at half-maximal effect; as to max response: % is scaled to controls: 0 for no effect and ±100 for the full control effect
Procedure, shortened: (§1)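 Compounds were pin-transferred onto cells and incubated 48 or 72 hr at 37 degree Celsius, 95% humidity. CellTiter-Glo was added, plates sat 10 min at room temperature, then ATP-coupled luminescence was imaged as the viability read-out.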

HEK293 = assay: as above; details: Five cell lines viability, CellTiter-Glo ATP luminescence, 48-72 h; max response: stronger effect = lower value
Procedure, shortened: as §1

HaCat [1] = assay: as above; details: Five cell lines viability, CellTiter-Glo ATP luminescence, 48-72 h; max response: stronger effect = lower value
Procedure, shortened: as §1

NIH3T3 = assay: as above; details: Five cell lines viability, CellTiter-Glo ATP luminescence, 48-72 h; max response: stronger effect = lower value
Procedure, shortened: as §1

OV90 = assay: Primary qHTS to identify gynecologic anti-cancer compounds using libraries of approved drugs and bioactive compounds (AID 1345084); details: Gynecologic cancer cell panel viability, ATPlite luminescence, 48 h; series mostly up to 57.5 µM; also: nearly all actives have a fitted effect of over 55% in size; also: potency is read from the fitted curve at half-maximal effect
Procedure, shortened: (§2)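 Measured: luminescence after ATPlite addition (15 min, RT). Exposure: 48 h, 37 C, 5% CO2.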

CAOV3 = assay: as above; details: Gynecologic cancer cell panel viability, ATPlite luminescence, 48 h; series mostly up to 57.5 µM
Procedure, shortened: as §2

HeLa = assay: as above; details: Gynecologic cancer cell panel viability, ATPlite luminescence, 48 h; series mostly up to 57.5 µM
Procedure, shortened: as §2

Hek293T = assay: as above; details: Gynecologic cancer cell panel viability, ATPlite luminescence, 48 h, control line for the selectivity index; series mostly up to 57.5 µM
Procedure, shortened: as §2

C33A = assay: as above; details: Gynecologic cancer cell panel viability, ATPlite luminescence, 48 h; series mostly up to 57.5 µM
Procedure, shortened: as §2

Es-2 = assay: as above; details: Gynecologic cancer cell panel viability, ATPlite luminescence, 48 h; series mostly up to 57.5 µM
Procedure, shortened: as §2

CASKI = assay: as above; details: Gynecologic cancer cell panel viability, ATPlite luminescence, 48 h; series mostly up to 57.5 µM
Procedure, shortened: as §2

JEG-3 = assay: as above; details: Gynecologic cancer cell panel viability, ATPlite luminescence, 48 h; series mostly up to 57.5 µM
Procedure, shortened: as §2

HACAT [2] = assay: qHTS assay to identify novel small-molecules to repurpose for Merkel cell carcinoma treatment (AID 1296009); details: MCC and control cell lines, CellTiter-Glo viability, 72 h; at 44.8 µM (top of the series) unless noted; also: nearly all actives have a fitted effect of over 60% in size
Procedure, shortened: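 Luminescence from CellTiter-Glo, read 10 min after addition at room temperature, reported viability following a 72 hr, 37 degree celsius treatment with NPC or MIPE compounds in titration; values normalized to plate controls.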

CC[C@@H](C)Nc1cc(C(=O)NC2CC3CCC(C2)N3c2ccc(C(=O)C3CC3)cn2)c(C)cc1C(N)=O (some centres not stated)
active: Potency (CRL-7250) 0.259 µM | Potency (HEK293) 0.13 µM | Potency (HaCat [1]) 0.184 µM | Potency (NIH3T3) 0.206 µM | Potency (OV90) 0.316 µM

FC(F)(F)c1ccc(/C=C/c2nc(COc3ccc(CCCCn4ccnn4)cc3)co2)cc1
active: Potency (CRL-7250) 0.0651 µM | Potency (HEK293) 0.0291 µM
inactive: max response (HaCat [1]) -23.7% | max response (NIH3T3) -18.7% | Potency (CAOV3) | Potency (HeLa) | Potency (Hek293T)

COC1=CC(=O)C[C@@H](C)[C@@]12Oc1c(Cl)c(OC)cc(OC)c1C2=O
inactive: max response (CRL-7250) -44.3% | max response (HEK293) -102% | max response (HaCat [1]) -90.1% | max response (NIH3T3) -50.9% | Potency (C33A) | Potency (CAOV3) | Potency (Es-2) | Potency (OV90)

CCc1cc(C(N)=O)ccc1-n1nc(C(C)C)c2c(-n3cnc(-c4cnn(C)c4)c3)ccnc21
active: Potency (CRL-7250) 4.11 µM | Potency (NIH3T3) 1.3 µM
inactive: max response (HEK293) -117% | max response (HaCat [1]) -102% | Potency (CASKI) | Potency (Es-2) | Potency (HeLa) | Potency (JEG-3)

CCNC(=O)c1noc(-c2cc(Cl)c(O)cc2O)c1-c1ccc(OC)cc1
active: Potency (CRL-7250) 0.461 µM | Potency (HEK293) 0.206 µM | Potency (HaCat [1]) 0.259 µM | Potency (NIH3T3) 0.92 µM | Potency (C33A) 1.12 µM | Potency (Hek293T) 0.355 µM
inactive: Potency (OV90)

Cc1sc2c(c1C)C(c1ccc(Cl)cc1)=N[C@H](CC(=O)NCCCCNC(=O)COc1cccc3c1C(=O)N([C@H]1CCC(=O)NC1=O)C3=O)c1nnc(C)n1-2
active: Potency (CRL-7250) 1.84 µM | Potency (HEK293) 2.59 µM
inactive: max response (HaCat [1]) -67.4% | max response (NIH3T3) -0.715% | Potency (C33A) | Potency (CAOV3) | Potency (CASKI) | Potency (OV90)

Nc1nc(O)c(C2=C3C(=Nc4ccccc43)C(=O)NCC2)[nH]1
inactive: max response (CRL-7250) -2.87% | max response (HEK293) -2.48% | max response (HaCat [1]) -1.91% | max response (NIH3T3) 2.47% | Potency (CASKI) | Potency (Es-2) | Potency (HeLa) | Potency (Hek293T) | Potency (OV90)

C=CC(=O)Nc1cccc(Nc2nc(Nc3ccc(NC4CN(CCF)C4)cc3OC)ncc2C(F)(F)F)c1
inactive: Potency (Es-2) | Potency (JEG-3)
active: Potency (CRL-7250) 7.31 µM | Potency (HEK293) 8.2 µM | Potency (HaCat [1]) 3.66 µM | Potency (NIH3T3) 13 µM | Potency (CASKI) 17.8 µM

CCc1c[nH]c2ncnc(N3CC[C@](N)(CNC(=O)c4ccc(F)cc4F)C3)c12
inactive: max response (CRL-7250) -13.8% | max response (HaCat [1]) -5.86% | max response (NIH3T3) 4.64% | Potency (CAOV3) | Potency (CASKI) | Potency (Es-2) | Potency (HeLa) | Potency (JEG-3)
active: Potency (HEK293) 1.16 µM | Potency (Hek293T) 1.41 µM

Cc1cccc(-c2[nH]ncc2-c2ccnc3ccccc23)n1
inactive: max response (CRL-7250) -17.2% | max response (HEK293) -23.7% | outcome (HaCat [1]) | outcome (HACAT [2]) | Potency (C33A) | Potency (CAOV3) | Potency (CASKI) | Potency (Es-2) | Potency (HeLa) | Potency (Hek293T) | Potency (JEG-3)

C=C1C(=O)O[C@@H]2C3C(=C(C)[C@@H](O)[C@@H](OC(=O)/C(=C/C)COC(C)=O)[C@@H]12)C(=O)[C@H]1O[C@@]31C (some centres not stated)
active: Potency (CRL-7250) 6.32 µM | Potency (HEK293) 1 µM | Potency (HaCat [1]) 3.17 µM | Potency (NIH3T3) 2.24 µM | Potency (Es-2) 8.91 µM | Potency (Hek293T) 7.94 µM
inactive: Potency (HeLa) | Potency (OV90)

COc1cc(O)c2c(c1)C1OC1C[C@H](O)[C@H](O)C(=O)/C=C\C[C@H](C)OC2=O (some centres not stated)
inactive: Potency (HeLa)
active: Potency (CRL-7250) 20.6 µM | Potency (HEK293) 3.66 µM | Potency (HaCat [1]) 8.2 µM | Potency (NIH3T3) 2.06 µM

CC(C)c1ccccc1OC(=O)NCCc1ccc2ccccc2c1
inactive: max response (CRL-7250) -4.95% | max response (HEK293) 2.54% | max response (HaCat [1]) 3.54% | max response (NIH3T3) 3.78% | Potency (C33A) | Potency (CASKI) | Potency (Es-2) | Potency (HeLa) | Potency (Hek293T) | Potency (JEG-3) | Potency (OV90)

CC(C)S(=O)(=O)NC[C@H](C)c1ccc(-c2ccc(CCNS(C)(=O)=O)cc2)cc1
active: Potency (CRL-7250) 4.61 µM | Potency (HEK293) 5.8 µM | Potency (Hek293T) 8.91 µM
inactive: max response (HaCat [1]) 2.78% | Potency (CAOV3) | Potency (Es-2) | Potency (HeLa) | Potency (JEG-3)

Reference: PubChem BioAssay (NCATS)
